Measurements as given in ChEMBL document CHEMBL3988442, “University of Dundee, Small-Polar-MMV Screening Library” (2021).
Values joined by “and” are separate entries in the source; they are usually repeats but may differ in a detail not shown here. Equal values may be shown once. For some of these results: Measured potencies and affinities stand elsewhere.

Assays:
Design in all cases: scale not given: direction of the effect not stated beside the values
[1] = biological target: Protein translocase subunit SecA (Escherichia coli (strain K12)) (UniProt P10408); assay: Assay to Identify E. coli SecA ATPase Inhibitors; assay type: functional; conditions: 30 µM
Sequence of Protein translocase subunit SecA (Escherichia coli (strain K12)) (P10408 whole entry): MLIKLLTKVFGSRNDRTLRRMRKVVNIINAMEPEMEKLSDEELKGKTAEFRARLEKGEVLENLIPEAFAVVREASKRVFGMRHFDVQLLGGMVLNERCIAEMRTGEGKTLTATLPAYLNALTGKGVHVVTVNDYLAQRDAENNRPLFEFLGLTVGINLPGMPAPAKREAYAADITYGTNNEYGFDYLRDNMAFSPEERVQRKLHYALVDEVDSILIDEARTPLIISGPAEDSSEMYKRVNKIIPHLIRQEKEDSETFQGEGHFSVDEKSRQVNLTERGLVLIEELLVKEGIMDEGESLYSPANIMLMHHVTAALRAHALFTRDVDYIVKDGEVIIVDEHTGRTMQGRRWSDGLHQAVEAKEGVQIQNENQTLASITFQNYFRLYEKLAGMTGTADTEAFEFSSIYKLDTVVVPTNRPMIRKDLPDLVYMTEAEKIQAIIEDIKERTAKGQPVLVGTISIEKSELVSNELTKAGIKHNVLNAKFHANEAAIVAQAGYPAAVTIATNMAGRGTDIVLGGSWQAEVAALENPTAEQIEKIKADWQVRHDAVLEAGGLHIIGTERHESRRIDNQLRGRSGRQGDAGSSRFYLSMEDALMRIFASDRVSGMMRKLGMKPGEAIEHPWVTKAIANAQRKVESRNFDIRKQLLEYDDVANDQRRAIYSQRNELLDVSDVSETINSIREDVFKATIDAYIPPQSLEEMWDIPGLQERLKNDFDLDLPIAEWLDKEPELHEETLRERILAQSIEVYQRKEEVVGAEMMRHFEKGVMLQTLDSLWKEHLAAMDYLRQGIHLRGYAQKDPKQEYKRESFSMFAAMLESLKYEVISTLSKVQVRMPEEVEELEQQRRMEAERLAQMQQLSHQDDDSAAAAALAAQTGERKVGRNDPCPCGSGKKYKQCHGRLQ

[2] = biological target: T1, Ubiquitin-activating enzyme e1, putative (Leishmania donovani (strain BPK282A1)) (UniProt E9BSI1); assay: Leishmania donovani Ubiquitin Activating Enzyme (LdE1); assay type: functional; conditions: 30 µM
T1 sequence (whole entry): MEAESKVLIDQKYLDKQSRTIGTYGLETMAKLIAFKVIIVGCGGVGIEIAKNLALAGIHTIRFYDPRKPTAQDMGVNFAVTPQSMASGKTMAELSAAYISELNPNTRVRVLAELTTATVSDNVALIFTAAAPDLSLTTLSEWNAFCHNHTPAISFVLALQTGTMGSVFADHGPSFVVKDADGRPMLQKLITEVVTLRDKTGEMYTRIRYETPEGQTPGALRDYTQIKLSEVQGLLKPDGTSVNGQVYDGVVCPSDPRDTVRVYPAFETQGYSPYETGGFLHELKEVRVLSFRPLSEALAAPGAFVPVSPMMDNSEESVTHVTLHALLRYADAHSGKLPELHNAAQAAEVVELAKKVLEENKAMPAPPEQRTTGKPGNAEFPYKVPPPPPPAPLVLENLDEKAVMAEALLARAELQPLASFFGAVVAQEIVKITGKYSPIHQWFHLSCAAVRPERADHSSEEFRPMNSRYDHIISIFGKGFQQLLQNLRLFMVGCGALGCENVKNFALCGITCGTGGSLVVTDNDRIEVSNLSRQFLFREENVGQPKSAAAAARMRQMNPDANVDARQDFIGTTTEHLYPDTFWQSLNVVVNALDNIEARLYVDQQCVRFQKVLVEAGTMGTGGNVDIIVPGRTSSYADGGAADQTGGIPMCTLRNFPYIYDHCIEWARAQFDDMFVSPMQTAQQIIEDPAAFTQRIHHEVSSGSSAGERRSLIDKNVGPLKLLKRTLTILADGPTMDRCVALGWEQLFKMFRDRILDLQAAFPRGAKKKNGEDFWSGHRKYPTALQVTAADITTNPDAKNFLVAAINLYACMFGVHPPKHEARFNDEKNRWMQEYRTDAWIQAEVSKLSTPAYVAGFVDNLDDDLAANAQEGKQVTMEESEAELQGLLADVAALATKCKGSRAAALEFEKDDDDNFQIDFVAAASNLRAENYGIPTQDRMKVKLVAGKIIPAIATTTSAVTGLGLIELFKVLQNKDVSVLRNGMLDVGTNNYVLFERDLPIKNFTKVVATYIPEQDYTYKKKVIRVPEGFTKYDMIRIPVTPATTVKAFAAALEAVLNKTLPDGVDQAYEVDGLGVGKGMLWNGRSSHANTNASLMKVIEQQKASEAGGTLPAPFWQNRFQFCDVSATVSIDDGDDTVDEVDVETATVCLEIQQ

[3] = biological target: Sialic acid-binding Ig-like lectin 9 (Homo sapiens) (UniProt Q9Y336); assay: Hs-Siglec9 ALPHAscreen SOP 20170721; conditions: 10 µM
Sequence of Sialic acid-binding Ig-like lectin 9 (Homo sapiens) (Q9Y336 whole entry): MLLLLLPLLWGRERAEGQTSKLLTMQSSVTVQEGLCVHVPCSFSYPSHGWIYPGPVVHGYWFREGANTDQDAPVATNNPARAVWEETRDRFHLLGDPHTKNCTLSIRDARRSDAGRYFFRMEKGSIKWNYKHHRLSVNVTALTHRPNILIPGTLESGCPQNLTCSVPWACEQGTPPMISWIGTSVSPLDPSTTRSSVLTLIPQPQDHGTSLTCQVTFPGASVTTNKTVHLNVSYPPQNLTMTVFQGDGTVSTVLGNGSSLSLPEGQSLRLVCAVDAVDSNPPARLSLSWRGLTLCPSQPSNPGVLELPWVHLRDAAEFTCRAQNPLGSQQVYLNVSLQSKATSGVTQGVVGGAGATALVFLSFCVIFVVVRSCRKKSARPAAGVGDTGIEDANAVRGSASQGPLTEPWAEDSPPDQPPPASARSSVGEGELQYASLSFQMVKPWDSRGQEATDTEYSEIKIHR

Trypanosoma cruzi = assay: Trypanosoma cruzi phosphomannomutase and mannose-1-phosphate guanylyltransferase assay; assay type: functional; conditions: 10 µM
[4] = biological target: T2, Arginase-2, mitochondrial (Homo sapiens) (UniProt P78540); assay: in vitro enzyme assay to detect the production of urea directly proportional to the activity of Arginase II; assay type: functional; note: in the data most compounds retested in dose-response had high values
T2 sequence (whole entry): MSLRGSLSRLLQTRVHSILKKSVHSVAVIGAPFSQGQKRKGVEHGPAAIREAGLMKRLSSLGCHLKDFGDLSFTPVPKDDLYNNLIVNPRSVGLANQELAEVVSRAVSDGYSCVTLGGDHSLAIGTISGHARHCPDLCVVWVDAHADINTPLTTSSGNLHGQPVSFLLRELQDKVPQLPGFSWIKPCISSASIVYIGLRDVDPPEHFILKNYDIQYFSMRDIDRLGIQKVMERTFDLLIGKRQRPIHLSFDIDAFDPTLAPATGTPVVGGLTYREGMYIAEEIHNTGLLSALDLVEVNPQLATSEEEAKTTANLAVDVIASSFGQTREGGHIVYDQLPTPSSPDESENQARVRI

[5] = biological target: T3, Proteasome subunit beta (Trypanosoma cruzi) (UniProt O96673); assay: Trypanosoma cruzi proteasome chymotrypsin-like activity (TcProtChymo) assay.; note: in the data most compounds retested in dose-response had high values; assay type: functional; conditions: 9.37 µM
T3 sequence (whole entry): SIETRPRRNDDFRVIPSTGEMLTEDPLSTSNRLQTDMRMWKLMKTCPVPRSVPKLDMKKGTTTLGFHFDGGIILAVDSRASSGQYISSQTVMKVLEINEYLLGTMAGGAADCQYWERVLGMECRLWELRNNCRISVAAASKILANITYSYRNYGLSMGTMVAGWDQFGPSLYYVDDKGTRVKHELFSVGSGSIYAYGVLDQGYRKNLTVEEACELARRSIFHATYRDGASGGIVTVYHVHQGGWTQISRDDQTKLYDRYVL

Homo sapiens = organism: Homo sapiens; assay: To identify inhibition of the IFN signalling (Jak-Stat) pathway via expression of an eGFP reporter gene under the control of an IFN-stimulated response element (ISRE) containing MxA promoter.; assay type: functional; conditions: 30 µM
[6] = biological target: T4, Tyrosyl-tRNA synthetase, putative (Trypanosoma cruzi (strain CL Brener)) (UniProt Q4DSP6); assay: Trypanosoma cruzi tyrosyl tRNA synthetase (TcYRS) _High Tyrosine SOP; assay type: functional; conditions: 30 µM; note: in the data most compounds retested in dose-response had high values
T4 sequence (whole entry): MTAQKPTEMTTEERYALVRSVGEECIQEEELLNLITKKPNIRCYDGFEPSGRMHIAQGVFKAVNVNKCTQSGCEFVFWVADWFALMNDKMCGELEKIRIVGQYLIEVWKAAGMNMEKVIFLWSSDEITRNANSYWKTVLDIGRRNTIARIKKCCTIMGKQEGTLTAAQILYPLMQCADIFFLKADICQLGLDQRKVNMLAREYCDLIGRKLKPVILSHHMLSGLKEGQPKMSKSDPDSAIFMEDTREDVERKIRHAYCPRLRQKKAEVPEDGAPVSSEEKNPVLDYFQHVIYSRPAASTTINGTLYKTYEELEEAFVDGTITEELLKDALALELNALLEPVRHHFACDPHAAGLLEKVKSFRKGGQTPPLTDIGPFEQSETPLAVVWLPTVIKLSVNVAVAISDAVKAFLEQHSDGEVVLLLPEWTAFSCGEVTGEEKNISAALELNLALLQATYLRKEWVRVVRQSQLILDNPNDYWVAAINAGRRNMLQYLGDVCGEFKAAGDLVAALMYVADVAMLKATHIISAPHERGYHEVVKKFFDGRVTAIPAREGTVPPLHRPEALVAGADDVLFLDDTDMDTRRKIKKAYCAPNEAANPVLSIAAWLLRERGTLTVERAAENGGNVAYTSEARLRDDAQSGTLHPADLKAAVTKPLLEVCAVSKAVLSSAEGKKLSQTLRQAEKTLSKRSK

[7] = biological target: T4, Tyrosyl-tRNA synthetase, putative (Trypanosoma cruzi (strain CL Brener)); assay: Trypanosoma cruzi tyrosyl tRNA synthetase (TcYRS) SOP; assay type: functional; conditions: 30 µM
[8] = biological target: Chromo domain-containing protein 1 (Saccharomyces cerevisiae (strain ATCC 204508 / S288c) (Baker's yeast)) (UniProt P32657); assay: ScCHD-1 Enzyme Inhibition Assay; assay type: functional; conditions: 30 µM; note: in the data most compounds retested in dose-response had high values
Sequence of Chromo domain-containing protein 1 (Saccharomyces cerevisiae (strain ATCC 204508 / S288c) (Baker's yeast)) (P32657 whole entry, the tested form may be a part): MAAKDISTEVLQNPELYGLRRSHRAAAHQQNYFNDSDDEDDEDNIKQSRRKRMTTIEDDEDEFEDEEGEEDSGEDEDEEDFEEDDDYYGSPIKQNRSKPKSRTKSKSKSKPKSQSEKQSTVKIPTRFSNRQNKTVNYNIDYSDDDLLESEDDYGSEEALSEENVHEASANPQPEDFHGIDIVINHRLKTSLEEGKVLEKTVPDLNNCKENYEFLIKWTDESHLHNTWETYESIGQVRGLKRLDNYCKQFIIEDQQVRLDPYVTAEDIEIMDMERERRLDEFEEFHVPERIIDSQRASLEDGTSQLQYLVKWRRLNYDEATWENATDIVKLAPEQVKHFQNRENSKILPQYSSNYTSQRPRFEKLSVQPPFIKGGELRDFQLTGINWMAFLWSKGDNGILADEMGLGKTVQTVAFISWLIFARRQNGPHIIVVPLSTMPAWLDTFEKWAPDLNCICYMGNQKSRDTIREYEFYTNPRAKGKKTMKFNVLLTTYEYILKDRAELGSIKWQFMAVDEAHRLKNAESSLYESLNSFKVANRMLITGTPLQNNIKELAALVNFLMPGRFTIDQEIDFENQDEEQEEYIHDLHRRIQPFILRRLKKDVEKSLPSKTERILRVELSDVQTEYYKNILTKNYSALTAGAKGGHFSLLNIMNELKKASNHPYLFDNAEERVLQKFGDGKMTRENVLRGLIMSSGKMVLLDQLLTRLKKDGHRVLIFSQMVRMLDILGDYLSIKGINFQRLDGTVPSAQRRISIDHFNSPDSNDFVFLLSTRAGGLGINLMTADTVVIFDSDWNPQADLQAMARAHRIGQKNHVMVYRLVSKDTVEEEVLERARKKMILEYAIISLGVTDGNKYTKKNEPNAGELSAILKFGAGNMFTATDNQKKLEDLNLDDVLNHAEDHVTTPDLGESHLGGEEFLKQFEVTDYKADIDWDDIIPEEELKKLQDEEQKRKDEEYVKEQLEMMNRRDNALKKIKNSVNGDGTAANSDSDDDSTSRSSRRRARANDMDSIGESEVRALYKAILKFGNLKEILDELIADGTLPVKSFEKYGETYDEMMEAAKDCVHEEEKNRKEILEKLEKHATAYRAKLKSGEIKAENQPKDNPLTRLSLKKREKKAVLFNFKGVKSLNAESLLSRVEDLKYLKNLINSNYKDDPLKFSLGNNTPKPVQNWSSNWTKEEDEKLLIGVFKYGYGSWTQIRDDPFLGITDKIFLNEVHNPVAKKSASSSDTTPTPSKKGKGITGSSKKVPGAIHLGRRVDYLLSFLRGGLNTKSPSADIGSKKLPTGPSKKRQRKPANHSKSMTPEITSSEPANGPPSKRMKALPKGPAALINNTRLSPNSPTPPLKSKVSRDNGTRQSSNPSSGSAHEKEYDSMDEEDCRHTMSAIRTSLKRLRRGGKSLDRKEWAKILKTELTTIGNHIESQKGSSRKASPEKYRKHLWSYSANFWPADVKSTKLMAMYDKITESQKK

[9] = biological target: AMP-activated protein kinase, AMPK (Homo sapiens) (UniProt P54646+O43741+P54619+Q9UGJ0+Q9Y478+Q13131+Q9UGI9); assay: AMP-dependent Kinase enzyme assay. An in vitro enzyme assay that detects ADP turnover that is directly proportional to AMPK activity. This uses naive AMPK that is activated during the assay with MK-8722; assay type: functional; conditions: 30 µM
N/A = assay: Trypanosoma cruzi proteasome luciferase counter-screen; assay type: functional; conditions: 9.37 µM

Structure (SMILES)	Percent Effect [1] [%]	Percent Effect [2] [%]	Percent Effect [3] [%]	Percent Effect (Trypanosoma cruzi) [%]	Percent Effect ([4]; 33.3 µM) [%]	Percent Effect [5]	Percent Effect (Homo sapiens) [%]	Percent Effect [6] [%]	Percent Effect [7] [%]	Percent Effect [8] [%]	Percent Effect ([4]; 30 µM) [%]	Percent Effect [9] [%]	Percent Effect (N/A)
COc1cccc(S(=O)(=O)N2CCC(O)(CN(C)C)C2)c1 (configuration not stated)	-2.81	4	-1.76	-3.35	4.42	9.2%	-4	1.06	7.5	-23.8			
CN(C)[C@H]1CCCCN(C(=O)CCc2csc(N)n2)C1	-6.59	2.7	-1.59	1.46	-0.35	9.76%	-5.61	3.72	7.32	0.286	2.7		
O=C(C1CCOC1)N1CC[C@@H](O)[C@@H]1Cc1ccccc1 (some centres not stated)	-4.39	-14.3	-3.29	-10.1	3.2	6.09%	-3.1	-28	-60	-3.36			
O=S(=O)(NCC1(O)CCOc2ccccc21)c1ccc(Br)s1 (configuration not stated)	-7.03	2.74	-1.37	-3.72	-1.82	4.97%	21.1			-2.54		6.4	
Cn1cc(-c2nnn3c2COC(CNCc2nccs2)C3)cn1 (configuration not stated)	-3.81	11.7	1	4.19	10.5	11.6%	6.11	5.79	17.9	8.68			
O=C(NCCCN1CCOCC1)c1ccn(-c2ccc3ccccn23)n1	-0.779	6.49	1.13	-2.43	-4.05	30.3% and 30.6% and 42.5%	5.6	8.95	7.69	1.74			15% and 12%
CCNC(=O)c1ccnc(NCC2COc3cc(OC)ccc3C2)c1 (configuration not stated)	-6.93	5.41	2.93	-3.78	-1.05	23.6%	24.8	2.66	7.32	-4.55	0.54		
CC(=O)NCCNC(=O)c1sc(-c2ccc(C)cc2C)nc1C	-2.37	10.8	-4.19	-7.89	3.51	8.26%	10.8	4.95	11	7.83		-0.818	
COCc1noc(-c2ccc(N3CCCCC3CO)nc2)n1 (configuration not stated)	-2.04	-5.41	7.35	-0.485	6.64	62% and 48.5% and 57.3%	2.19	0.532	0	-0.226			26.9%
Cc1nc(N)sc1C(=O)N1CCCC(c2nccn2CCCN(C)C)C1 (configuration not stated)	-5.86	10.8	10.2	7.47	-3.15	13.2%	7.55	11.2	9.76	95.1	9.19		
COc1cccc(-c2noc(C3CCN(Cc4cccs4)C3)n2)c1 (configuration not stated)	4.18	4	-7.16	-5.33	1.77	57.3% and 54.2% and 60.1%	16	-3.17	7.5	-23.7			26.2% and 26.8%
c1ccc(-c2ccc(C3CNCCO3)nc2)cc1 (configuration not stated)	-1.91	14.7	-4.38	-2.37	-3.1	41% and 49.8% and 42.6%	-23.6	3.17	7.5	-25.7			18% and 21%
